Assay results as given in PubChem BioAssay AID1159580 (chemical genetic matrix, 2015).
Out of some 5,500 compounds screened, about 2,000 (36%) were called active. Another 18% or so got no clear call; they are omitted. No stated cut-off is given here; in the data, active means normalized growth mostly below about 0.91 (no sharp cut-off); inconclusive means no clear call, values can overlap the other calls; inactive means mostly above about 0.92. The list shows a part of the results.

Test: chemical genetic growth profiling, strain panel (AID 1159580);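 further: tested at 20 µM; growth read once vehicle control cultures reached saturation at 30 °C; 1 = growth at the plate median or of vehicle wells; lower values mean less growth of the strain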
Settings: growth OD

Measured: normalized growth

COc1cc(O)c(C(=O)/C=C/c2ccccc2)c(OC)c1
active: S. cerevisiae deletion strains, locus YJL187C, strain SWE1 (second series), active compounds read low 0.866 | S. cerevisiae deletion strains, locus YKL068W, active compounds read low 0.934 | S. cerevisiae deletion strains, locus YKL160W, strain elf1, active compounds read low 0.852 | S. cerevisiae deletion strains, locus YKR001C, strain vps1, active compounds read low 0.642 | S. cerevisiae deletion strains, locus YLL001W, strain dnm1, active compounds read low 0.899 | S. cerevisiae deletion strains, locus YLR027C, strain aat2, active compounds read low 0.859 | S. cerevisiae deletion strains, locus YLR039C, strain RIC1, active compounds read low 0.674 | S. cerevisiae deletion strains, locus YLR058C, strain SHM2, active compounds read low 0.848 | S. cerevisiae deletion strains, locus YLR102C, strain apc9, active compounds read low 0.922 | S. cerevisiae deletion strains, locus YLR221C, strain rsa3, active compounds read low 0.844 | S. cerevisiae deletion strains, locus YLR258W, strain gsy2, active compounds read low 0.907 | S. cerevisiae deletion strains, locus YLR262C, strain YPT6 (second series), active compounds read low 0.774 | S. cerevisiae deletion strains, locus YLR268W, strain sec22, active compounds read low 0.804 | S. cerevisiae deletion strains, locus YLR320W, strain mms22, active compounds read low 0.748 | S. cerevisiae deletion strains, locus YLR371W, strain rom2, active compounds read low 0.8 | S. cerevisiae deletion strains, locus YLR418C, strain cdc73, active compounds read low 0.41 | S. cerevisiae deletion strains, locus YML032C, strain rad52, active compounds read low 0.826 | S. cerevisiae deletion strains, locus YML120C, strain ndi1, active compounds read low 0.866 | S. cerevisiae deletion strains, locus YML124C, strain tub3, active compounds read low 0.923 | S. cerevisiae deletion strains, locus YMR078C, strain ctf18, active compounds read low 0.898 | S. cerevisiae deletion strains, locus YMR205C, strain PFK2, active compounds read low 0.805 | S. cerevisiae deletion strains, locus YMR223W, strain ubp8, active compounds read low 0.87 | S. cerevisiae deletion strains, locus YMR307W, strain GAS1, active compounds read low 0.502 | S. cerevisiae deletion strains, locus YNL071W, strain lat1, active compounds read low 0.503 | S. cerevisiae deletion strains, locus YNL233W, strain BNI4, active compounds read low 0.766 | S. cerevisiae deletion strains, locus YNL298W, strain CLA4, active compounds read low 0.879 | S. cerevisiae deletion strains, locus YNL307C, strain MCK1, active compounds read low 0.301 | S. cerevisiae deletion strains, locus YOL147C, strain pex11, active compounds read low 0.739 | S. cerevisiae deletion strains, locus YOR070C, strain gyp1, active compounds read low 0.897 | S. cerevisiae deletion strains, locus YOR083W, strain WHI5, active compounds read low 0.852 | S. cerevisiae deletion strains, locus YOR106W, strain vam3, active compounds read low 0.802 | S. cerevisiae deletion strains, locus YOR136W, strain idh2, active compounds read low 0.907 | S. cerevisiae deletion strains, locus YOR144C, strain elg1, active compounds read low 0.878 | S. cerevisiae deletion strains, locus YOR184W, strain ser1, active compounds read low 0.602 | S. cerevisiae deletion strains, locus YOR265W, strain rbl2, active compounds read low 0.903 | S. cerevisiae deletion strains, locus YOR290C, strain snf2, active compounds read low 0.853 | S. cerevisiae deletion strains, locus YPL051W, strain arl3, active compounds read low 0.82 | S. cerevisiae deletion strains, locus YPL078C, strain atp4, active compounds read low 0.864 | S. cerevisiae deletion strains, locus YPL106C, strain sse1, active compounds read low 0.772 | S. cerevisiae deletion strains, locus YPL240C, strain hsp82, active compounds read low 0.919 | S. cerevisiae deletion strains, locus YPR119W, strain clb2, active compounds read low 0.921 | S. cerevisiae deletion strains, locus YPR163C, strain tif3, active compounds read low 0.605 | S. cerevisiae deletion strains, locus YPR167C, strain met16, active compounds read low 0.869 | S. cerevisiae deletion strains, strain wtn01, active compounds read low 0.816
inactive: S. cerevisiae deletion strains, locus YJL168C, strain set2, active compounds read low 0.943 | S. cerevisiae deletion strains, locus YKL009W, strain mrt4, active compounds read low 0.89 | S. cerevisiae deletion strains, locus YKL085W, strain MDH1 (second series), active compounds read low 0.952 | S. cerevisiae deletion strains, locus YKL085W, strain MDH1, active compounds read low 0.952 | S. cerevisiae deletion strains, locus YKL190W, strain CNB1, active compounds read low 0.953 | S. cerevisiae deletion strains, locus YKR026C, strain gcn3, active compounds read low 0.95 | S. cerevisiae deletion strains, locus YKR091W, strain srl3, active compounds read low 0.942 | S. cerevisiae deletion strains, locus YLL026W, active compounds read low 0.937 | S. cerevisiae deletion strains, locus YLL041C, strain sdh2, active compounds read low 0.943 | S. cerevisiae deletion strains, locus YLR262C, strain YPT6, active compounds read low 0.708 | S. cerevisiae deletion strains, locus YLR342W, strain FKS1 (second series), active compounds read low 0.876 | S. cerevisiae deletion strains, locus YLR342W, strain FKS1, active compounds read low 0.93 | S. cerevisiae deletion strains, locus YLR357W, strain rsc2, active compounds read low 1.01 | S. cerevisiae deletion strains, locus YLR370C, strain arc18, active compounds read low 0.943 | S. cerevisiae deletion strains, locus YLR384C, strain iki3, active compounds read low 0.947 | S. cerevisiae deletion strains, locus YML016C, strain PPZ1, active compounds read low 0.931 | S. cerevisiae deletion strains, locus YMR058W, strain fet3, active compounds read low 0.918 | S. cerevisiae deletion strains, locus YMR125W, strain sto1, active compounds read low 0.893 | S. cerevisiae deletion strains, locus YMR129W, active compounds read low 0.937 | S. cerevisiae deletion strains, locus YMR231W, strain pep5, active compounds read low 0.967 | S. cerevisiae deletion strains, locus YNL067W, strain RPL9B, active compounds read low 0.925 | S. cerevisiae deletion strains, locus YNL128W, strain TEP1, active compounds read low 0.95 | S. cerevisiae deletion strains, locus YNL209W, strain ssb2, active compounds read low 0.95 | S. cerevisiae deletion strains, locus YNL248C, strain rpa49, active compounds read low 0.951 | S. cerevisiae deletion strains, locus YNL250W, strain rad50, active compounds read low 0.979 | S. cerevisiae deletion strains, locus YNL271C, strain bni1, active compounds read low 0.953 | S. cerevisiae deletion strains, locus YNL322C, strain KRE1 (second series), active compounds read low 0.947 | S. cerevisiae deletion strains, locus YNL322C, strain KRE1, active compounds read low 0.948 | S. cerevisiae deletion strains, locus YNR049C, strain mso1, active compounds read low 0.964 | S. cerevisiae deletion strains, locus YNR052C, strain pop2, active compounds read low 0.946 | S. cerevisiae deletion strains, locus YOL006C, strain TOP1, active compounds read low 0.733 | S. cerevisiae deletion strains, locus YOL012C, strain htz1 1.12 | S. cerevisiae deletion strains, locus YOR001W, strain rrp6, active compounds read low 0.894 | S. cerevisiae deletion strains, locus YOR061W, strain CKA2, active compounds read low 0.957 | S. cerevisiae deletion strains, locus YOR069W, strain VPS5, active compounds read low 0.94 | S. cerevisiae deletion strains, locus YOR080W, strain dia2, active compounds read low 0.966 | S. cerevisiae deletion strains, locus YOR270C, strain vph1, active compounds read low 0.811 | S. cerevisiae deletion strains, locus YOR316C, strain cot1, active compounds read low 0.931 | S. cerevisiae deletion strains, locus YPR141C, strain kar3, active compounds read low 0.96 | S. cerevisiae strains, strain wild type, active compounds read low 0.905
